The results in this text go back to PubChem BioAssay (NCI).

The panel holds about 83,000 compounds, 20% with a hit somewhere; the sample as a whole holds those more often.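 48-hour exposure, single concentration, 96-well plates; percent growth endpoint where 0 means no net growth. Active: below 10.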 A number with no mark means an inactive call. Active and inactive are the calls of the source.

In the first experiment the test system is SNB-19 CNS. Kind of experiment: NCI-60 one-dose screen, 48 h (100 = growth as untreated, 0 = no growth, -100 = all killed). The note with it: 10 µM unless noted.
As to `Nc1c(C(=O)c2ccc(F)cc2)sc2nc3c(cc12)CCCC3`, the growth is 95.4%.

As to `COc1cccc(/C=C2\SC(N3CCN(c4ccccn4)CC3)=NC2=O)c1`, the growth is 99.4%.

`CCCC(C(=O)OCC)C(C)OC(=O)OCC` (stereo not drawn): the growth was 106%.

As to `O=C(/C=C/CN1CCOCC1)Nc1cc2c(Nc3cccc(Cl)c3F)ncnc2cc1OCCOC(F)F`, the growth was 81.7%.

For `COc1ccc(-c2nc3sccn3c2-c2ccnc(NCCCNS(=O)(=O)c3ccc4ccccc4c3)n2)cc1`, the growth is 86.1%.

`CC(CCc1ccccc1)NC(=O)c1n[nH]c(=O)c2ccccc12` (stereo not drawn): the growth is 115%.

For the compound `Cc1cc(NC(=O)COC(=O)c2sc3cc(F)ccc3c2Cl)no1`, the growth is 103%.

Take `COc1ccc(C(=O)c2cc(OC)c(OC)c(OC)c2)cc1/C=C/C(=O)c1ccc2c(c1)OCO2`: the growth is 11.8%.

In the case of `COc1ccc(/C=C/c2cc(N3CCOCC3)c3cc(F)c(F)cc3n2)cc1OC`, the growth was 48.8%.

`CCn1cc(C(=O)O)c(=O)c2cc(F)c(N3CCN(S(=O)(=O)c4c(C)cc(C)cc4C)CC3)cc21`: the growth is 89.9%.

With `O=C(Nc1cc(C(F)(F)F)cc(C(F)(F)F)c1)Nc1ccc(OCc2nnc(-c3ccc(Cl)cc3)o2)c(F)c1`, the growth was 23%.

Take `O=C(c1ccncc1)N1N=C(c2ccc(Cl)cc2)CC1c1c[nH]c2ccccc12` (stereo not drawn): the growth was 105%.

Consider `CC(Br)C(OC(=O)c1ccccc1Cl)c1cc2c(cc1Br)OCO2` (stereo not drawn), for which the growth was 93.7%.

For the compound `CCC(c1ccc(OC)cc1)C(CC)c1ccc(O)c(CN2CCCC2)c1` (stereo not drawn), the growth was 40.6%.

Regarding `CC(C)(C)OC(=O)N[C@@H](Cc1ccccc1)C(=O)N(Cc1ccccc1)C1(C(=O)NCc2ccccc2)CCN(Cc2ccccc2)CC1`, the growth was 31.6%.

Consider `Cn1c(-c2nonc2NC(=O)c2ccc(F)cc2)nc2ccccc21`, for which the growth is 110%.

Turning to `c1ccn2nnnc2c1`, the growth was 106%.

As for `c1cncc(CNc2ccccc2-c2nnc(Nc3ccc4c(c3)OCCO4)o2)c1`, the growth is 38.1%.

As for `COc1cc2nc(SCc3cc(OC)c(OC)c(OC)c3)n(Cc3ccccc3)c(=O)c2cc1OC`, the growth is 48.8%.

For the compound `COc1ccc(C(=O)N2CCN(C(=O)c3cc(OC)c(OC)c(OC)c3)CC2)cc1OCCCCOc1cc2c(cc1OC)C(=O)N1CCC[C@H]1C=N2`, the growth is 99.4%.

As for `O=S(=O)(NCCNc1cc(-c2cn(-c3ccccc3)nc2-c2ccccc2)ccn1)c1cccc2ccccc12`, the growth is 67%.

Regarding `O=S(=O)(NCCNc1nccc(-c2c(-c3ccccc3)nc3sccn23)n1)c1ccc(O)cc1`, the growth is 56.5%.

On to `Cc1ccc2c(c1)C(C)Cc1c(N(C)C)ncnc1N2C` (stereo not drawn), for which the growth was 43.8%.

Consider `CCN(CC)c1cc(/C=C/c2ccc(OC)c(OC)c2)nc2cc(F)c(F)cc12`, for which the growth was -33.1% (active).

As for `COc1ccc(-c2nc3sccn3c2-c2ccnc(NCCCNS(=O)(=O)c3ccc(C)cc3)n2)cc1`, the growth was 71.7%.

Regarding `C=C1C(=O)O[C@H]2[C@H]1CC/C(Cn1cc(-c3ccc(N)cc3)nn1)=C\CC[C@@]1(C)O[C@@H]21`, the growth is 61.3%.

With `CC(C)N(Cc1ccc(CN(C(=O)CCl)C(C)C)cc1)C(=O)CCl`, the growth was 63.2%.

`COc1ccc(NC(=S)/N=c2\oc3c(OC)cccc3cc2-c2cc3ccccc3[nH]2)cc1`: the growth was 57.8%.

Regarding `Cc1cnc(NC(=O)C(Cc2ccccc2)NC(=O)c2ccccc2)s1` (stereo not drawn), the growth is 93.3%.

With `CC(C)C[C@H](NC(=O)Cn1ccc(NCc2ccccc2)cc1=O)B(O)O`, the growth is 42.2%.

On to `CN1CCN(CCCOc2ccc3nc(Nc4ccc(C(F)(F)F)c(Cl)c4)ccc3c2)CC1`, for which the growth was -41.2% (active).

In the case of `O=C(CCCn1c2c(sc3ccccc32)c(=O)n2nnc(-c3ccccc3)c12)NCCc1cnc[nH]1`, the growth is 27.3%.

Regarding `CC1Cc2c(N(C)C)ncnc2N(C)c2ccc(Cl)cc21` (stereo not drawn), the growth is 39.1%.

With `O=C(Nc1ccc(F)cc1)c1cc([N+](=O)[O-])ccc1O`, the growth was 70.9%.

Turning to `CC(=O)Nc1ccc2c(c1)/C(=C\C=C/c1ccc([N+](C)(C)C)cc1)c1ccccc1-2`, the growth was 36.6%.

With `COc1ccc(-c2nc3sccn3c2-c2ccnc(NCCNS(=O)(=O)c3ccc(C(F)(F)F)cc3)n2)cc1`, the growth is 34.2%.

In the case of `O=C1C2=C(C(=O)c3c(O)ccc(O)c31)N(c1cccnc1)Cc1ccccc1O2`, the growth was 5.25% (active).

Regarding `CC(=O)Nc1ccc(S(=O)(=O)NC(CCC(=O)Nc2ccc(Cl)cc2)C(=O)O)cc1` (stereo not drawn), the growth was 100%.

`COc1ccc(-c2cn[nH]c2-c2cc(OC)c3c(c2)OCCO3)cc1`: the growth is 60.4%.

In a further experiment the test system is U251 CNS. Described as above. The settings on record: 10 µM unless noted.
As to `Nc1c(C(=O)c2ccc(F)cc2)sc2nc3c(cc12)CCCC3`, the growth was 79.4%.

As to `COc1cccc(/C=C2\SC(N3CCN(c4ccccn4)CC3)=NC2=O)c1`, the growth was 105%.

`CCCC(C(=O)OCC)C(C)OC(=O)OCC` (stereo not drawn): the growth was 102%.

With `O=C(/C=C/CN1CCOCC1)Nc1cc2c(Nc3cccc(Cl)c3F)ncnc2cc1OCCOC(F)F`, the growth is 94.1%.

As for `COc1ccc(-c2nc3sccn3c2-c2ccnc(NCCCNS(=O)(=O)c3ccc4ccccc4c3)n2)cc1`, the growth was 67.3%.

In the case of `CC(CCc1ccccc1)NC(=O)c1n[nH]c(=O)c2ccccc12` (stereo not drawn), the growth is 103%.

In the case of `Cc1cc(NC(=O)COC(=O)c2sc3cc(F)ccc3c2Cl)no1`, the growth was 106%.

With `COc1ccc(C(=O)c2cc(OC)c(OC)c(OC)c2)cc1/C=C/C(=O)c1ccc2c(c1)OCO2`, the growth is -19.1% (active).

Turning to `COc1ccc(/C=C/c2cc(N3CCOCC3)c3cc(F)c(F)cc3n2)cc1OC`, the growth is 23.5%.

For the compound `CCn1cc(C(=O)O)c(=O)c2cc(F)c(N3CCN(S(=O)(=O)c4c(C)cc(C)cc4C)CC3)cc21`, the growth was 83.3%.

For `O=C(Nc1cc(C(F)(F)F)cc(C(F)(F)F)c1)Nc1ccc(OCc2nnc(-c3ccc(Cl)cc3)o2)c(F)c1`, the growth is 1.55% (active).

For `O=C(c1ccncc1)N1N=C(c2ccc(Cl)cc2)CC1c1c[nH]c2ccccc12` (stereo not drawn), the growth is 93.4%.

`CC(Br)C(OC(=O)c1ccccc1Cl)c1cc2c(cc1Br)OCO2` (stereo not drawn): the growth is 95.9%.

As for `CCC(c1ccc(OC)cc1)C(CC)c1ccc(O)c(CN2CCCC2)c1` (stereo not drawn), the growth is 7.11% (active).

Regarding `CC(C)(C)OC(=O)N[C@@H](Cc1ccccc1)C(=O)N(Cc1ccccc1)C1(C(=O)NCc2ccccc2)CCN(Cc2ccccc2)CC1`, the growth was 33.8%.

With `Cn1c(-c2nonc2NC(=O)c2ccc(F)cc2)nc2ccccc21`, the growth is 108%.

In the case of `c1ccn2nnnc2c1`, the growth is 92.7%.

With `c1cncc(CNc2ccccc2-c2nnc(Nc3ccc4c(c3)OCCO4)o2)c1`, the growth is 30.8%.

As for `COc1cc2nc(SCc3cc(OC)c(OC)c(OC)c3)n(Cc3ccccc3)c(=O)c2cc1OC`, the growth is 29%.

On to `COc1ccc(C(=O)N2CCN(C(=O)c3cc(OC)c(OC)c(OC)c3)CC2)cc1OCCCCOc1cc2c(cc1OC)C(=O)N1CCC[C@H]1C=N2`, for which the growth is 101%.

With `O=S(=O)(NCCNc1cc(-c2cn(-c3ccccc3)nc2-c2ccccc2)ccn1)c1cccc2ccccc12`, the growth was 53.3%.

Consider `O=S(=O)(NCCNc1nccc(-c2c(-c3ccccc3)nc3sccn23)n1)c1ccc(O)cc1`, for which the growth is 41.5%.

As to `Cc1ccc2c(c1)C(C)Cc1c(N(C)C)ncnc1N2C` (stereo not drawn), the growth was 21.3%.

As for `CCN(CC)c1cc(/C=C/c2ccc(OC)c(OC)c2)nc2cc(F)c(F)cc12`, the growth is -62.3% (active).

Consider `COc1ccc(-c2nc3sccn3c2-c2ccnc(NCCCNS(=O)(=O)c3ccc(C)cc3)n2)cc1`, for which the growth was 45.1%.

For the compound `C=C1C(=O)O[C@H]2[C@H]1CC/C(Cn1cc(-c3ccc(N)cc3)nn1)=C\CC[C@@]1(C)O[C@@H]21`, the growth was 34.1%.

Regarding `CC(C)N(Cc1ccc(CN(C(=O)CCl)C(C)C)cc1)C(=O)CCl`, the growth was -41% (active).

In the case of `COc1ccc(NC(=S)/N=c2\oc3c(OC)cccc3cc2-c2cc3ccccc3[nH]2)cc1`, the growth is 75.7%.

In the case of `Cc1cnc(NC(=O)C(Cc2ccccc2)NC(=O)c2ccccc2)s1` (stereo not drawn), the growth was 92.2%.

Regarding `CC(C)C[C@H](NC(=O)Cn1ccc(NCc2ccccc2)cc1=O)B(O)O`, the growth was 44.6%.

Consider `CN1CCN(CCCOc2ccc3nc(Nc4ccc(C(F)(F)F)c(Cl)c4)ccc3c2)CC1`, for which the growth is -62.3% (active).

`O=C(CCCn1c2c(sc3ccccc32)c(=O)n2nnc(-c3ccccc3)c12)NCCc1cnc[nH]1`: the growth was -83.2% (active).

For `CC1Cc2c(N(C)C)ncnc2N(C)c2ccc(Cl)cc21` (stereo not drawn), the growth is 27.3%.

Consider `O=C(Nc1ccc(F)cc1)c1cc([N+](=O)[O-])ccc1O`, for which the growth was 61.6%.

Consider `CC(=O)Nc1ccc2c(c1)/C(=C\C=C/c1ccc([N+](C)(C)C)cc1)c1ccccc1-2`, for which the growth is 26%.

`COc1ccc(-c2nc3sccn3c2-c2ccnc(NCCNS(=O)(=O)c3ccc(C(F)(F)F)cc3)n2)cc1`: the growth was 15.4%.

In the case of `O=C1C2=C(C(=O)c3c(O)ccc(O)c31)N(c1cccnc1)Cc1ccccc1O2`, the growth is 2.04% (active).

For the compound `CC(=O)Nc1ccc(S(=O)(=O)NC(CCC(=O)Nc2ccc(Cl)cc2)C(=O)O)cc1` (stereo not drawn), the growth is 90.6%.

Take `COc1ccc(-c2cn[nH]c2-c2cc(OC)c3c(c2)OCCO3)cc1`: the growth was 16.4%.
